# Assay results as given in PubChem BioAssay (NCATS).
# Records with an inconclusive call do not appear. Activity calls are given as the source filed them. Calls follow the shape of the dose curve; as a rule, active = well fitted cell-killing curve with a large enough effect; inconclusive = small, poorly fitted or top-dose-only effect, or effect the other way; inactive = no such curve, though single readings can be large or run the other way.
# Experiment: Quantitative High-Throughput drug screen in 47 multiple myeloma cell lines against the NCATS MIPE library collection: XG6_PLB cell viability assay (AID 1919865); also: nearly all actives have a fitted effect of over 40% in size
# Settings: XG6 myeloma viability, CellTiter-Glo ATP luminescence, 48 h; series mostly up to 45.8 µM
# Outline: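 Cells were exposed to library compounds for 48 hours, after which ATP was measured by CellTiter-Glo. Signal was taken as median relative luminescence units.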
# Potency is read from the fitted curve at half-maximal effect.
row,Structure (SMILES),Potency
1,C=C[C@@H]1CN2CCC1C[C@@H]2[C@@H](O)c1ccnc2ccccc12 (some centres not stated),18700 nM (active)
2,C[C@H]1CCCC=CC2C[C@H](O)C[C@@H]2[C@H](O)C=CC(=O)O1 (some centres not stated),inactive
3,CC1=C(O)C(=O)C=C2C1=CC=C1[C@@]2(C)CC[C@@]2(C)[C@@H]3C[C@](C)(C(=O)O)CC[C@]3(C)CC[C@]12C,743 nM (active)
4,CCN1CCN(C(=O)Cc2ccc(Nc3ncc(F)c(Nc4ccc(C(=O)Nc5ccccc5Cl)cc4)n3)cc2)CC1,743 nM (active)
5,O=S(=O)(F)Cc1ccccc1,743 nM (active)
6,CC(C)[C@]12O[C@@H]1[C@@H]1O[C@]13[C@]1(O[C@H]1C[C@@H]1C4=C(CC[C@@]13C)C(=O)OC4)[C@H]2O,inactive
7,O=c1[nH]c2ccccc2n1C1CCN(Cc2ccc(-c3[nH]c4cc5ncnc5cc4nc3-c3ccccc3)cc2)CC1,7430 nM (active)
8,CCCC[N+]1(C)[C@H]2CC(OC(=O)[C@H](CO)c3ccccc3)C[C@H]1[C@H]1O[C@H]12 (some centres not stated),inactive
9,CSCC[C@@H](NC(=O)[C@@H](Cc1ccccc1)NC(=O)CNC(=O)CNC(=O)[C@@H](N)Cc1ccc(O)cc1)C(=O)O,inactive
10,COCC1(CO)C(=O)C2CCN1CC2 (configuration not stated),1660 nM (active)
11,c1ccc2c(CN3CCNCC3)cccc2c1,inactive
12,CCc1c(C(=O)C(N)=O)c2c(OCC(=O)O)cccc2n1Cc1ccccc1,inactive
13,C=CCON=C(C[C@H]1O[C@@H]2O[C@]3(C)CC[C@@H]4[C@H](C)CC[C@@H]([C@H]1C)[C@@]24OO3)[C@H]1O[C@@H]2O[C@]3(C)CC[C@H]4[C@H](C)CC[C@@H]([C@@H]1C)[C@@]24OO3,264 nM (active)
14,COc1ccc2c(c[n+](C)c3c4cc5c(cc4ccc23)OCO5)c1OC,5260 nM (active)
15,COc1cccc2c1[C@]13CCN(CC4CC4)[C@H](C2)[C@]1(OC)CCC(=O)C3,inactive
16,Cc1[nH]nc2ccc(-c3cncc(OC[C@@H](N)Cc4c[nH]c5ccccc45)c3)cc12,418 nM (active)
17,CC(C)(O)C=CC(=O)[C@](C)(O)[C@H]1[C@H](O)C[C@]2(C)[C@@H]3CC=C4[C@@H](C=C(O)C(=O)C4(C)C)[C@]3(C)C(=O)C[C@@]12C,66.2 nM (active)
18,CC[C@@H]1[C@@H](C)O[C@@](O)([C@@H](C)[C@H](O)[C@H](C)[C@H]2OC(=O)C=CC=C[C@@H](C)[C@@H]([C@@H](C)[C@@H](O)[C@H](C)[C@@]3(O)C[C@H](O[C@H]4C[C@H](O)[C@H](O)[C@H](C)O4)[C@H](CC)[C@@H](C)O3)OC(=O)C=CC=C[C@@H]2C)C[C@H]1O[C@H]1C[C@H](O)[C@H](O)[C@H](C)O1,469 nM (active)
19,CC[C@@]1(O)C(=O)OCc2c1cc1n(c2=O)Cc2cc3ccccc3nc2-1,14.8 nM (active)
20,CN1CCN(c2ccc([N+](=O)[O-])c3no[n+]([O-])c23)CC1,20900 nM (active)
21,C[C@@H]1O[C@@H](O[C@@H]2C=C3CC[C@@H]4[C@@H](CC[C@]5(C)[C@H](c6ccc(=O)oc6)CC[C@@]45O)[C@@]3(C)CC2)[C@H](O)[C@H](O)[C@H]1O,16.6 nM (active)
22,CC=C(C)C(=O)O[C@H]1C(C)=C2[C@@H]3OC(=O)[C@@](C)(O)[C@@]3(O)[C@@H](OC(=O)CCC)C[C@](C)(OC(C)=O)[C@@H]2[C@@H]1OC(=O)CCCCCCC,372 nM (active)
